# The list is not random: actives were taken first. Their share in the collection is about 18%.
# DT40 TDP1 CPT – DT40-hTDP1 cell growth loss with CPT | Potency, µM (top dose mostly 46.2 µM), for inactives: at the top dose activity change, negative = growth inhibition, most hits filed as inhibitors | 420,000 tested, 12% active | chicken DT40 Tdp1-/-;hTDP1 cells + 20 nM CPT, ATP luminescence, 48 h | AID 686979; also: nearly all actives have a fitted effect of over 55% in size
#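 Chicken DT40 Tdp1-/- cells stably complemented with human TDP1 were seeded at 400 cells/well in medium containing 20 nM camptothecin, exposed to pin-transferred compounds, and grown at 37 °C for at least 48 hr. Viability was read as ATP luminescence.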
# VDR inh – vitamin D3 receptor (human) inhibition. AID 504847. 400,000 tested, 0.93% active. VDR-SRC2-3 peptide fluorescence polarization, 2 h. Potency, µM, inactives show max response, negative = inhibition, usual class: inhibitors
#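 Measured by FP: displacement of SRC2-3 coactivator peptide from VDR by library compounds, following a two-hour ambient incubation.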
# TDP1 inh – blocks human tyrosyl-DNA phosphodiesterase 1; 350,000 tested, 0.28% active; Potency, µM (doses to about 130 µM), for the others: at the top dose activity change, negative = inhibition, hits mostly inhibitors; AID 485290; recombinant TDP1, AlphaScreen DNA substrate cleavage; Q9NUW8; also: nearly all actives have a fitted effect of over 40% in size
# Target sequence (Q9NUW8 whole entry, looked up): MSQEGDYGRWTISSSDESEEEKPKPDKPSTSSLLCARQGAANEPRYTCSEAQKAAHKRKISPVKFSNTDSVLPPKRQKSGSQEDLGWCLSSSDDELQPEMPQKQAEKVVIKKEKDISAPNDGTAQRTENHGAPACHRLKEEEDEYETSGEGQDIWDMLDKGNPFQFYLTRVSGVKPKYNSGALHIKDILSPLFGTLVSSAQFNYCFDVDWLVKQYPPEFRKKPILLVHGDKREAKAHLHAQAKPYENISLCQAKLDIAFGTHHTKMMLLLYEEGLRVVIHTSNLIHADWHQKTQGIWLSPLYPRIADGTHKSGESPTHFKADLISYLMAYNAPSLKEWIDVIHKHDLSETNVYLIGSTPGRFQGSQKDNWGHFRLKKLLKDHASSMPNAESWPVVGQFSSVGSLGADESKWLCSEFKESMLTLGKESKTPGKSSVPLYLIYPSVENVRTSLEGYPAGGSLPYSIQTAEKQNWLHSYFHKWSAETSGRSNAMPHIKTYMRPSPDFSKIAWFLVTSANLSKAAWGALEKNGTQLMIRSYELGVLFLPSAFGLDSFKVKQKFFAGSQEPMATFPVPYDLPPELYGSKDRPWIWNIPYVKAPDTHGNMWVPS
#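 Enzyme-compound mixtures sat 15 min at room temperature, followed by a 5 min reaction with 15 nM final substrate and 10 min with AlphaScreen beads. Recombinant human Tdp1 was used at 1 nM final.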
# KAT2A inh – GCN5L2 (KAT2A) acetyltransferase inhibition; GCN5L2 HAT assay, ThioGlo1 CoA-SH fluorescence; Potency, µM (highest dose often 58.9 µM), inactives show at the top dose activity change, negative = inhibition, usual class: inhibitors; 390,000 tested, 0.21% active
#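 Preincubate 20nM GCN5L2 with compound 15 min, RT → add 50uM ThioGlo1 + 75uM H3(1-25) + 70uM acetyl-CoA → read fluorescence 0 and 20 min. Primary qHTS; fluorescent artifacts likely.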
# PLK1 PBD inh – inhibitors of human PLK1 polo-box domain binding. P53350. Plk1 PBD binding of FITC phosphopeptide, fluorescence polarization. Potency, µM, for inactives: max response, negative = inhibition, most hits filed as inhibitors. 360,000 tested, 2.8% active; also: series mostly up to about 57 µM; nearly all actives have a fitted effect of over 65% in size
# DT40 TDP1 no CPT – qHTS for Inhibitors of human tyrosyl-DNA phosphodiesterase 1 (TDP1): qHTS in cells in absence of CPT | Potency, µM (highest dose often 46.2 µM), for the others: top-dose activity change, negative = growth inhibition, usual class: inhibitors | DT40 Tdp1-/- hTDP1 cells, no CPT, ATP luminescence, 48 h | 420,000 tested, 15% active; also: nearly all actives have a fitted effect of over 55% in size
#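 Cells were dispensed at 400 per well, compounds added by pin tool, plates incubated ≥48 hr at 37 °C, then CellTiter-Glo added for 30 min at room temperature before luminescence reading. Line: DT40 Tdp1-/- complemented with hTDP1; camptothecin omitted.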
# * = called active by the depositor; ? = inconclusive; · = not tested or not shown; [ ] = dose if it differs, or a comment. Calls follow the shape of the dose curve; as a rule, active = well fitted curve in the direction sought with a large enough effect; inconclusive = small, poorly fitted or top-dose-only effect, or another doubt; inactive = no such curve, though single readings can be large; an effect the other way counts as inactive or inconclusive. % is scaled to controls: 0 for no effect and ±100 for the full control effect; potency is read from the fitted curve at half-maximal effect.
SMILES,DT40 TDP1 CPT,VDR inh,TDP1 inh,KAT2A inh,PLK1 PBD inh,DT40 TDP1 no CPT
CCc1nc2c(OCc3ccc(Cl)cc3)cccn2c1N(C)C(=O)c1cccs1,?,·,·,·,-5%,?
Cc1ccccc1C(=O)N=c1sccn1C,-1%,24%,4%,-15%,-8%,3.3µM*
O=C(CCSCc1cnn(-c2ccccc2)c1-n1cccc1)NCc1ccccc1Cl,18µM*,13%,0%,-12%,·,?
CCOC(=O)C1(CC2CCCCO2)CCN(Cc2nc(C(C)C)cs2)CC1 (configuration not stated),16µM*,-5%,3%,-2%,9%,?
Cc1ccc(-c2noc(-c3nnn(CC(=O)Nc4cccc(C(F)(F)F)c4)c3N)n2)cc1,2.1µM*,5%,3%,?,·,2.1µM*
CC(C)=CCc1c(O)cc(O)c2c1OC(c1ccc(O)cc1)CC2=O (configuration not stated),?,-5%,·,·,7%,?
COc1cc(CN2CCCC(n3cc(C(=O)N4CCCCC4)nn3)C2)cc2c1OCO2 (configuration not stated),-5%[9.04 µM],·,·,·,·,-12%
N#Cc1cccc(NC(=O)C2CCN(c3nc(-c4ccc(Cl)cc4)no3)CC2)c1,13µM*,7%,3%,15%,·,16µM*
COc1ccc(CC(=O)N/N=C/c2cccn2-c2ccc([N+](=O)[O-])cc2)cc1OC,16µM*,11%,-3%,8%,-9%,15µM*
COc1ccc(NC(=O)CSc2nc3sc4c(c3c(=O)n2-c2ccc(OC)cc2)CCN(C)C4)cc1,-21%,2%,8%,-9%,-9%,?
CC1=CCC(/C=N\Nc2nnc3c(n2)[nH]c2ccccc23)CC1 (configuration not stated),·,·,1%,0%,·,·
c1ccc(CN2CCN(c3nc4ccccc4n4cnnc34)CC2)cc1,13µM*,-16%,4%,-3%,-11%,?
COc1ccc(OC)c(S(=O)(=O)N2CCN(C34CC5CC(CC(C5)C3)C4)CC2)c1,?,4%,2%,-9%,-8%,16µM*
CN(C)C(=O)c1ccc(NC(=O)c2cccc(S(=O)(=O)N3CCCCCC3)c2)cc1,-29%,-12%,0%,-1%,-4%,?
CCOC(=O)c1c(SCCN2CCCCC2)n(-c2ccccc2)c(=S)n(-c2ccccc2)c1=O,2.9µM*,?,·,·,0%,4.1µM*
COc1ccc(N=C2SCC(=O)N2CCc2ccc(OC)c(OC)c2)cc1,?,-2%,·,-4%,4%,26µM*
CCOC(=O)c1ccc2c(c1)C(=O)N(C1CCCCC1)C2=O,3%,-10%,-2%,-1%,-5%,10%
COc1ccc(N2CCN(C3C(=O)c4ccccc4N3C(C)=O)CC2)cc1 (configuration not stated),?,10%,8%,-3%,·,?
O=C(NCCOc1ccccc1)c1cccc(S(=O)(=O)N2CCN(Cc3ccccc3)CC2)c1,?,·,·,·,1%,?
COc1ccc(NC(C)=O)cc1NC(=O)CN1CCN(CC(=O)Nc2ccccc2Cl)CC1,?,6%,7%,3%,-12%,21µM*
CCOc1ccc(S(=O)(=O)N2CCC(C(=O)NCc3ccccc3CN3CCCC3)CC2)cc1,-17%,6%,2%,0%,-5%,-12%
CC1CCCC(NC(=O)CCC(=O)N2CCOc3ccccc32)C1C (configuration not stated),?,?,1%,1%,15µM*,?
Cc1ccc(NC(=O)c2oc3ccc(S(=O)(=O)N4CCCCCC4)cc3c2C)c(C)c1,-24%,-7%,8%,3%,·,-22%
Cn1c(=O)n(C/C=C/c2ccccc2)c(=O)c2c1nc1n2CCN1c1ccccc1,4%,5%,3%,-2%,·,-2%
COCC(=O)N1CCC2(CC1)CCN(C(=O)Nc1cccc(F)c1)CC2,9%,10%,·,10%,·,0%
COc1ccc(Br)cc1S(=O)(=O)NCCc1cccs1,-17%,-18%,-4%,-4%,2%,-5%

# Screens: PubChem, National Center for Advancing Translational Sciences (NCATS)
